The nature of assay [1]: inhibitors of TNFa-induced NFkB p65 translocation, primary screen, imaging, HUVEC, MLSMR starter and 10KST1 sets (AID 438;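 active = inhibition above 20% together with a positive visual image hit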;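 note: compound added about 3h40 before a 20 min TNFalpha stimulation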;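 for inhibition: signal is the nuclear over cytoplasmic p65 intensity ratio per well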). The note with it: HUVEC TNFa-induced p65 nuclear translocation; cell count: measured here: nuclei count (cytotoxicity indicator), at 2.08 µM; inhibition: at 2 µM, stronger effect = higher value, 0% TNFa-plus-vehicle, 100% no-TNFa wells.
The nature of assay [2]: reduction of polyQ htt aggregates in cells – imaging, exon1htt(103Q)mCFP cells, high-content imaging, primary screen (AID 483;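 active = visual image review flags a hit and inhibition of aggregation exceeds 20%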;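 note: compound exposure lasted 3 days before fixation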;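 for nuclei count: percent of the per-plate median nuclei count of sample wells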). The note with it: exon1htt(103Q)mCFP cell line, aggregate imaging, at 2 µM; inhibition of aggregation: stronger effect = higher value; nuclei count: measured here: cell count, toxicity.
Assay [3] in a line: endothelial E-selectin expression blockers – imaging, HUVEC, immunofluorescence, MLSMR starter and 10KST1 sets, primary screen (AID 487;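 active = visually confirmed hit in the image check and inhibition above 20%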;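 for inhibition: signal is fraction of cell area covered by stained E-selectin grains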;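 for nuclei count: 100% = median nuclei count of all wells on the same plate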). The note with it: HUVEC TNFalpha-induced E-selectin immunofluorescence imaging, at 2 µM; inhibition: stronger effect = higher value; nuclei count: measured here: cell number, toxicity.
Assay [4] concerns the target Voltage-gated potassium channel subunit beta-2 (Rattus norvegicus) (UniProt P62483). Put plainly: inhibitors of rat Kvbeta2 reductase activity – biochemical, NADPH fluorescence, primary screen (AID 622;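 active = fluorescence slope higher than the sample average by over 3 SD, cut at about -0.22 in these data, passing the limit was not always enough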;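 note: slope of raw intensity against log time taken from 70 to 1610 s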). The note with it: recombinant KvBeta, 4-cyanobenzaldehyde reduction, at 10 µM, stronger effect = higher value.
Assay [5] shares this target. Put plainly: enhancers of rat Kvbeta2 NADPH turnover – biochemical, NADPH fluorescence, primary screen (AID 623;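 active = NADPH fluorescence slope more negative than the mean of all samples by about 3 SD, 99.7% confidence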;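 note: fluorescence intensity change per second fitted from 20 to 320 s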). The note with it: Recombinant KvBeta, NADPH fluorescence decrease slope, 10 min; at 10 µM; stronger effect = lower value.
Assay [6] deals with Alpha-2C adrenergic receptor (Homo sapiens) (UniProt P18825). As to the kind of experiment: compounds altering alpha2C-coupled GIRK flux – cell-based, HEK293 alpha2C/GIRK1/2, thallium flux, primary screen (AID 624;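 active = fluorescence slope after compound addition differing from the mean of all screened samples at 99.7% confidence, in either direction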;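 note: slope of fluorescence ratio to pre-addition baseline per second over 15 to 24 s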). The note with it: thallium flux BTC fluorescence, at 10 µM, actives lie on both sides.
Sequence of Alpha-2C adrenergic receptor (Homo sapiens) (P18825 whole entry, looked up): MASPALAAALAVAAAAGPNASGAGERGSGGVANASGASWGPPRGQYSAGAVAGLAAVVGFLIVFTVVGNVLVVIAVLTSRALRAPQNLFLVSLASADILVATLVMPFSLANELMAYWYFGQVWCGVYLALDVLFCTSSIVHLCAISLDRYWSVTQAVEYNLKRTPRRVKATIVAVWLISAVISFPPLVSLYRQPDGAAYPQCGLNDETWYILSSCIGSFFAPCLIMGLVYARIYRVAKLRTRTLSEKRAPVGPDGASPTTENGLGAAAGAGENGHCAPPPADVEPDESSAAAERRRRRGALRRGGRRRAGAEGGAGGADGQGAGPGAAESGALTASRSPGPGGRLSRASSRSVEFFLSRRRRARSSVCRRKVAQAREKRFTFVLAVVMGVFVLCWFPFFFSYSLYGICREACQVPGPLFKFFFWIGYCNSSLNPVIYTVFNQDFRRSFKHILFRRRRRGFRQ
Assay [7] in a line: blockers of RIG-like receptor reporter activation – cell-based, Sendai virus stimulus, luciferase, 10K MLSCN set, TLR/RLR signaling modifier project, primary screen (AID 602276;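 active = inhibition at or above 50% at 10 µM; inactive = inhibition below 50%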;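 note: firefly luciferase from ISG56 promoter only with Renilla not read in this screen; 0% = Sendai virus plus DMSO and 100% = medium plus DMSO without virus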). The note with it: HEK293 RL24 IRF3 luciferase reporter, at 10 µM, stronger effect = higher value. A general note: Reporter assays use an easily measured gene product as a stand-in for the process of interest.
Assay [8] can be described thus: TLR3 IRF3 reporter activation blockers – cell-based, poly I:C stimulus, luciferase, 10K MLSCN set, primary screen (AID 602277). The note with it: HEK293-TLR3 RL24 IRF3 luciferase reporter, at 10 µM, stronger effect = higher value.

A word on the inhibition: it is the change of the read-out against control, counted positive when it falls.

Activity calls are given as the source filed them.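 Rule for the calls, unless noted: active = inhibition of the reporter signal at or above 50%; inactive = inhibition below 50%.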

Sequence of Voltage-gated potassium channel subunit beta-2 (Rattus norvegicus) (P62483 whole entry, looked up): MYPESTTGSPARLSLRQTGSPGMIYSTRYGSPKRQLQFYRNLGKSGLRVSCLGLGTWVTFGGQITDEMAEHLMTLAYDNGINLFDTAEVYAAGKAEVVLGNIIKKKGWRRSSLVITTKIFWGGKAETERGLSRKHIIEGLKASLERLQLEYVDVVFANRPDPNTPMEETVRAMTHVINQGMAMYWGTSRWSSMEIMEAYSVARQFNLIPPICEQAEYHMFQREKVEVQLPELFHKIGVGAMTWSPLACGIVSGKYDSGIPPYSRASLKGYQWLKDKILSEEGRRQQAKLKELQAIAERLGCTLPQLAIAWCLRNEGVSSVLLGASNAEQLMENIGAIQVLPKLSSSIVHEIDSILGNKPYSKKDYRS

Take `COc1ccc(-c2nnc(SCC(=O)NC(=O)NCc3ccco3)o2)cc1`: the cell count in assay [1] was found to be 417. For the same compound, the figures for the inhibition in assay [1], in assay [7] and in assay [8] were 5.6% (inactive), 18.6% (inactive) and 24.4% (inactive), respectively. The inhibition of aggregation in assay [2] was -7.4% (inactive). Also, the figures for the nuclei count in assay [2] and in assay [3] were 102% and 157%, respectively. In assay [4], the fluorescence slope was -0.455 (inactive). Besides, in assay [5], the NADPH fluorescence slope is 9.2e-05 (inactive). Moreover, the slope in assay [6] was 0.00577 (inactive).

`OCc1cn(-c2ccccc2)nc1-c1ccc2c(c1)OCCO2`: the cell count in assay [1] came out at 438. Also, the inhibition in assay [1] was 4.2% (inactive); in assay [3], -84% (inactive); in assay [7], -51.8% (inactive); in assay [8] it was -135% (inactive). Further, the inhibition of aggregation in assay [2] was -10.7% (inactive). Besides, the nuclei count in assay [2] was 99.4%; in assay [3], 112%. Moreover, the fluorescence slope in assay [4] was -0.532 (inactive). Besides, the NADPH fluorescence slope in assay [5] was -4.4e-05 (inactive). Also, in assay [6], the slope was 0.00702 (inactive).

For the compound `Cc1cccc(NC(=O)CSc2nnc(-c3ccccc3C)o2)c1`, the cell count in assay [1] was 414. In addition, the inhibition in assay [1] was 0.8% (inactive); in assay [7] it was -55.2% (inactive); in assay [8], -86.9% (inactive). In addition, the inhibition of aggregation in assay [2] was -0.2% (inactive). The values for the nuclei count in assay [2] and in assay [3] were 92% and 116%, respectively. In addition, in assay [4], the fluorescence slope was -0.32 (inactive). Moreover, in assay [5], the NADPH fluorescence slope was -4.9e-05 (inactive). The slope in assay [6] is 0.00441 (inactive).

Consider `O=C(CCN1C(=O)C2C3C=CC(C3)C2C1=O)N1CCN(c2ccccc2Cl)CC1` (centres undefined), for which the cell count in assay [1] came to 776. Moreover, the inhibition in assay [1] is -18.1% (inactive); in assay [3] it was 2.5% (inactive); in assay [7], 10.7% (inactive); in assay [8], 11.9% (inactive). Moreover, in assay [2], the inhibition of aggregation was -5% (inactive). Moreover, the nuclei count in assay [2] amounted to 123%; in assay [3] it was 107%. Also, in assay [4], the fluorescence slope was -0.399 (inactive). Further, in assay [5], the NADPH fluorescence slope is -4.7e-05 (inactive). Also, the slope in assay [6] is 0.00465 (inactive).

Turning to `CCOC(=O)C1CCN(c2c(NC3CCCc4ccccc43)c(=O)c2=O)CC1` (centres undefined), the cell count in assay [1] stood at 672. Also, the inhibition in assay [1] was 6.6% (inactive); in assay [3] it was -22.1% (inactive); in assay [7] it was 7.84% (inactive); in assay [8], 29.9% (inactive). Besides, in assay [2], the inhibition of aggregation is -3.3% (inactive). The figures for the nuclei count in assay [2] and in assay [3] were 86.1% and 98.7%, respectively. The fluorescence slope in assay [4] is -0.571 (inactive). Moreover, in assay [5], the NADPH fluorescence slope was -3e-05 (inactive). Also, the slope in assay [6] is 0.00585 (inactive).

As to `COc1ccc(-c2nnc(SCC(=O)Nc3sc4c(c3C#N)CCC4)n2CC2CCCO2)cc1` (centres undefined), the cell count in assay [1] came out at 846. Besides, the inhibition in assay [1] is 4.6% (inactive); in assay [3], -171% (inactive); in assay [7], 7.87% (inactive); in assay [8], 15.5% (inactive). Moreover, in assay [2], the inhibition of aggregation is 13.5% (inactive). In addition, the results for the nuclei count in assay [2] and in assay [3] were 103% and 131%, respectively. Further, the fluorescence slope in assay [4] is -0.591 (inactive). Moreover, in assay [5], the NADPH fluorescence slope is -5.3e-05 (inactive). The slope in assay [6] is 0.00872 (inactive).

The values above are taken from PubChem BioAssay.
